# Only some compounds are listed: those with a hit (about 2.3% of all), similar ones and a draw of the others.
# CHRM1 antagonist: antagonists of human M1 muscarinic receptor; P11229; CHO-K1 hM1, Fluo-8 calcium fluorescence, ACh EC80 antagonist; inhibition, % at 3 µM; hit rate 1.3% among 360,000; AID 588852;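 active means percent inhibition above its own plate's cutoff, namely the mean of that plate's compound wells plus 3 SD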;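 further: peak over basal fluorescence ratio during 140 s after agonist addition; 0% = ACh EC80 plus DMSO and 100% = DMSO alone without agonist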
# Target sequence (P11229 whole entry, looked up): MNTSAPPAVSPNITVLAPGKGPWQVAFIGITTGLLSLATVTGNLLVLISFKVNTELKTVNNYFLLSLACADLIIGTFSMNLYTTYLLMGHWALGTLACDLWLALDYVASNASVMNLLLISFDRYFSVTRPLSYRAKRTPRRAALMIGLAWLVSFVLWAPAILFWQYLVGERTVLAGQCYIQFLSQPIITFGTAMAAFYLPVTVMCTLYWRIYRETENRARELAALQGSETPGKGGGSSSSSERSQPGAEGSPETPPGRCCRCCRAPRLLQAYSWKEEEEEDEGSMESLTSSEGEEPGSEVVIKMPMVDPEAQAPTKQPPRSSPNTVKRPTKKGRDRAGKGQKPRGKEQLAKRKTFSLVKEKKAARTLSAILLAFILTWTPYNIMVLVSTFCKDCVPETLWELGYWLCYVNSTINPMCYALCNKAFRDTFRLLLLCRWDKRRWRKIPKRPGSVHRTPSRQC
# CHO-K1 Ca antag: counter-screen for M1 antagonists: effect in parental CHO-K1 cells; inhibition, % at 3 µM; ATP-induced calcium, Fluo-8 fluorescence; hit rate 0.6% among 360,000;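 active means inhibition above a per-plate cutoff, the plate's mean sample inhibition plus 3 SD, cut at about 24% in these data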;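 further: 0% = DMSO plus EC80 ATP and 100% = DMSO alone without ATP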
# M1 ag: activates human CHRM1 receptor; P11229; CHO-K1 hM1, Fluo-8 calcium fluorescence, agonist mode; 0% DMSO, 100% acetylcholine EC100; activation, % at 3 µM; hit rate 0.33% among 360,000; AID 588814;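 active means activation above the run's mean compound activation plus 3 SD, cut at about 16% in these data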;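 further: peak over basal fluorescence ratio within a 140 s kinetic read after compound addition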
# CHO-K1 Ca PAM: counter-screen for M1 PAMs: effect in parental CHO-K1 cells. ATP EC20, Fluo-8 calcium fluorescence; 0% at ATP EC20, 100% at ATP max. activation, % at 3 µM. hit rate 0.02% among 360,000. AID 602247;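 active means activation above the run cutoff, the mean activation of all test compounds plus 3 SD, cut at about 40% in these data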;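 further: peak over basal fluorescence ratio in a 140 s read after ATP addition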
# CHO-K1 Ca ag: nonselective activator or artifact in parental CHO-K1 cells; Fluo-8 calcium fluorescence; scaled to maximal ATP response, vehicle zero; AID 602248; activation, % at 3 µM; hit rate 0.48% among 360,000; in the data active means activation above about 15%;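 further: untransfected CHO-K1 host cells lacking M1 receptor as counterscreen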
# M1 PAM: potentiates human M1 receptor response to acetylcholine; P11229; CHO-K1 hM1, Fluo-8 calcium fluorescence, ACh EC20; 0% = ACh EC20, 100% = maximal ACh; activation, % at 3 µM; hit rate 0.088% among 360,000; in the data active means activation above about 19%, passing the limit was not always enough
# Starred values were filed as active, the others as inactive; + = active, no number.
SMILES,CHRM1 antagonist,CHO-K1 Ca antag,M1 ag,CHO-K1 Ca PAM,CHO-K1 Ca ag,M1 PAM
CNc1nc(NCc2ccccc2)c2sccc2n1,8,-5,2,-9,6,-4
COc1ccc(OCCN2C(=O)c3ccccc3C2=O)c([N+](=O)[O-])c1,-12,8,-1,-24,1,13
O=C(COc1ccccc1F)NCc1ccc(-n2cccc2)cc1,-7,-11,-3,9,1,4
COc1ccc(NC(=O)/C(Cl)=C(/Cl)S(=O)Cc2ccc(Cl)cc2)cn1 (stereo unspecified),28,30*,-5,-14,1,-4
CCCCN(C(=O)c1ccc(Cl)cc1)C1CC2CCC(C1)N2C (stereo unspecified),28*,12,-10,-10,1,-19
Cc1cccc(NC(=O)CSc2nnc(-c3cnccn3)n2Cc2ccco2)c1,18,29*,-2,-8,-1,-9
O=C(Cc1cccc(F)c1)N1CCOCC1,-16,-3,-2,7,1,7
Cc1cc(C)c2c(CN3CCN(Cc4ccc5c(c4)OCO5)CC3)cc(=O)oc2c1C,-12,-6,-4,16,0,-8
COc1ccc(OCC(=O)Nc2ccncc2)cc1,-10,-2,5,-20,5,-8
COC(=O)c1c(C(=O)OC)c(-c2ccccc2)n2c1CS(=O)(=O)C2,-1,26*,-1,-6,0,1
CCCCCCCCCCn1ccc(=N)cc1,63*,7,-8,2,0,-25
CC(=O)c1c(C)nn(CC(=O)NC2CCCN(Cc3ccc(CC(C)C)cc3)C2)c1C (stereo unspecified),47*,-2,-5,-18,1,-24
Oc1ccccc1N1CCN(C(=S)NCCc2ccccc2)CC1,13,28*,-2,-16,3,-13
COCc1cc(CN2CCCC(C(=O)c3cccc(C(F)(F)F)c3)C2)ccc1OC (stereo unspecified),43*,-9,-12,14,2,-31
COc1cccc(-c2c(C(=O)N/N=C(\C)c3ccc(Cl)s3)nnn2-c2nonc2N)c1,-4,-3,22*,7,2,13
COC(=O)c1ccccc1NC(=O)CSc1nnc(-c2cccc(NC(C)=O)c2)n1C,-11,-8,-4,16,0,7
C/C(CC(=O)Nc1cccc(Cl)c1Cl)=N\NC(=O)c1ccccc1C,-8,-7,-8,21,0,12
O=C(c1ccc2c(c1)OCO2)C1CCCN(C2CCN(CCc3ccccc3)CC2)C1 (stereo unspecified),74*,-15,-14,21,1,-35
COc1ccc(-c2ccc(C(=O)NCc3ccncc3)c3occc23)c(C)c1,42*,42*,-1,-13,11,-17
O=C(Nc1ccccc1)c1cccc(NC(=O)c2ccco2)c1,-6,-5,2,26,10,7
O=C(Nc1ccc(Br)cc1)c1ccc(F)c(S(=O)(=O)NCc2cccs2)c1,34*,28*,-2,0,11,-19
Cc1c(NC(=O)CSc2nc3ccccc3c(=O)n2C(C)C)c(=O)n(-c2ccccc2)n1C,-2,-17,-5,18,0,1
O=c1[nH]ccc2c(O)cccc12,-22,2,27*,7,0,-10
CC1(C(=O)NS(=O)(=O)c2cccc(Cl)c2)CCN1C(=O)Cc1cc(F)ccc1F (stereo unspecified),3,-15,-3,7,0,-2
COCCNC(=O)c1ccc(N2CC3CC(C2)c2cccc(=O)n2C3)c(NC(=O)c2ccc(Br)o2)c1 (stereo unspecified),-15,-9,1,17,1,16
SMILES,CHRM1 antagonist,CHO-K1 Ca antag,M1 ag,CHO-K1 Ca PAM,CHO-K1 Ca ag,M1 PAM
CC(/C=N/n1cnnc1)=C\c1ccccc1,-13,-3,9,18,2,8
Cc1onc(-c2c(Cl)cccc2Cl)c1C(=O)N1CCc2ccccc21,68*,-3,-7,8,1,-21
Fc1ccc(-[n+]2nc(Nc3ccccc3)sc2-c2c(Cl)cccc2Cl)cc1,22,-7,-2,2,15*,-20
O=C(O)CC[C@@H](C(=O)O)N1C(=O)c2ccccc2C1=O,-4,3,0,7,0,-11
CC1=NC(C#N)=C(C#N)NC(C)(C)C1,-5,0,-6,-9,0,3
O=C(COC(=O)c1cccc(Br)c1)NCc1ccco1,-5,-3,-3,7,0,5
CC(C)(C)C(=O)NC(=S)NNC(=O)c1ccc(Cl)cc1Cl,87*,59*,117*,-32,119*,-24
CCc1cccc(NC(=O)CCNS(=O)(=O)c2ccc3c(c2)oc(=O)n3C)c1,-7,-16,-4,16,2,5
COC(=O)c1sccc1NC(=O)c1cc(-c2cc(C)ccc2C)nc2ccccc12,2,3,-4,-12,0,-1
Cc1cccc(NC(=O)COC(=O)c2ccc(S(=O)(=O)N3CCCCCC3)cc2)c1,-12,-1,-3,-21,0,9
Cc1nc2ccc(NC(=S)NC(C)C)cc2nc1C,-4,-3,-7,8,0,5
CN(C)c1ccc(CC(=O)N2CCCC(c3cc(C(=O)Nc4ccc(C(C)(C)C)cc4)no3)C2)cc1 (stereo unspecified),29*,9,3,8,5,-11
O=C(NN1C(=O)C2C(c3ccccc3)C=CC(c3ccccc3)C2C1=O)c1cccc(Br)c1 (stereo unspecified),81*,1,-11,18,8,-25
COc1ccccc1NC(=O)c1ccc(NC(=O)COC(=O)C2CCCCC2)cc1,-7,7,-7,7,19*,-1
O=C(NCCO)C(=O)Nc1cc2c3c(c1)CCC(=O)N3CCC2,-8,-11,-3,9,1,6
O=C(O)c1ccc(N2CCCS2(=O)=O)cc1,-9,-18,-3,-8,1,10
CCOC(=O)c1ccc(NC(=S)NCC(O)c2ccccc2)cc1 (stereo unspecified),34*,12,-3,6,13,-14
Cc1ccc(C(C)C)c(OCCN(C)C)c1,57*,-18,-3,3,1,-19
COc1cccc(CNc2ccc([N+](=O)[O-])cc2Cl)c1O,8,6,-7,-13,4,-12
